Assay in all cases: MAPPIT interaction score (arbitrary units); higher = stronger binary interaction signal, active = hit call of the paper
In one assay the target is CG7548. To be noted: MAPPIT configuration: N-N.
A further assay concerns the target CG5854. To be noted: MAPPIT configuration: N-N; pair source set: Curagen_high_conf.
In another assay the target is Zip88E. To be noted: MAPPIT configuration: N-N; pair source set: Lit-BS-16.
For another assay, the target named is CG7137. To be noted: pair source set: Lit-BM-16.
For a further assay, the target named is CG7044. To be noted: MAPPIT configuration: N-N; pair source set: Lit-BS-16.
The next assay deals with aspr. Particulars: MAPPIT configuration: N-N; pair source set: Lit-BS-16;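 active = MAPPIT score above the 99th percentile of random reference set scores in the same batch; inactive = at or below it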.
A further assay concerns the target CG6996. To be noted: MAPPIT configuration: N-N; pair source set: Finley_Y2H.
The target in another assay is Mcad. Particulars: MAPPIT configuration: N-N; pair source set: Lit-BS-16.
For the next assay, the target named is Treh. To be noted: MAPPIT configuration: N-N; pair source set: Finley_Y2H.
A further assay has as its target Unr. To be noted: pair source set: Lit-BM-16.
Another assay addresses gcm. To be noted: MAPPIT configuration: N-N; pair source set: Finley_Y2H.
The next assay concerns the target noi. Particulars: MAPPIT configuration: N-N; pair source set: Finley_Y2H.
Another assay has as its target prd. To be noted: MAPPIT configuration: N-N; pair source set: Finley_Y2H.
A further assay addresses CG6712. Particulars: MAPPIT configuration: N-N; pair source set: DPIM.
A further assay has as its target CG7407. To be noted: MAPPIT configuration: N-C; pair source set: screen_3.
A further assay concerns the target Dpm3. Particulars: MAPPIT configuration: N-C; pair source set: screen_4.
The target in another assay is CG6933. Particulars: MAPPIT configuration: N-N; pair source set: Lit-BS-16.
Another assay has as its target CG6664. To be noted: MAPPIT configuration: N-N; pair source set: DPIM.
For the next assay, the target named is CG6683. To be noted: MAPPIT configuration: N-N; pair source set: Lit-BS-16.
The target in another assay is CG8654. To be noted: MAPPIT configuration: N-N; pair source set: DPIM.
For another assay, the target named is vih. To be noted: MAPPIT configuration: N-N; pair source set: Curagen_low_conf.
Another assay concerns the target CG5883. Particulars: MAPPIT configuration: N-N; pair source set: RRS.
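Further: HEK293T cells with Epo stimulation, STAT-responsive firefly luciferase reporter, fold induction versus unstimulated cells divided by the larger fold induction of two negative controls lacking either bait or prey.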

B1: sicily (protein)
chain: MRRLVRNWNCRLLFNAKSGQEIVSHAGIHQEAKTNAIPREKKVIEADKNGYGAKHCMSLVEKYDYENYLCTLLLPRELRRAAFALRAFNVEVSRSVSGHQIEPQIAKMRLKFWHDSIDKCFEPDSQRSYVEDQPVLRELKHTVGSRKLNKVYLRRLVTARERPPTHAFESIRELEEYTEQTFSSLLLLLLEVGGVRDLNADHAASHLGKAQGIATLLRSIPLAGRQQAPCIPLEVLVLHGVSQERIIRSKSDDKGVEDCIFDVASAANTHLKLARQLHDKVPPQVRKIFLSAVATDAYLERLRRANFLLTHKSCVGRDTLLPARLFWKSLLNRF
Take B1: the MAPPIT interaction score with CG7548 (pair source set: Finley_Y2H) and with CG7548 (pair source set: Lit-BS-16) was -0.0114 (inactive) each time.

B2: pip (protein)
chain: MSLNAERSYKMKLRDVENAFKYRRIPYPKRSVELIALLAISCTFFLFMHTNKLNSRLKEMEVKLQPSEFSALGLTGNHISGHDAGKHDDINTLHGTYQYLKSTGQKVGYNVHDRRSSEEQLRTPTAHGHHHDHHSHHHHMHQQEKIDGHKHKASHDKQLAVPDNKHKEDEVHYEDDEDEVEENDDDLANDVGTTDSEGFNFKADLLNNTKYAEVDFVFFNRVPKVGSQSLMELMARLGKINGFTHARNKGSAHETIVMNKQRQNDLIADLLTRPKPHIYSQHIAYINFTRFHLPKPIYINLIRDPIDRIISWHYYIRAPWYYRDMQAKLGENAIPMPSEEFMNLDLDTCVRNHDPHCTFTQMQIKNPVGDHRRQTLFFCGMNQKLCMPFNSEAAMQKAKRTVETEYAVVGTWEDTNITLSVLEAYIPRYFRNAKVAYYLGKDRLSRVNRNNVTRIVSDETRLILRKNLTNEIEFYEFCKQRLYLQYAALSHGKRFGEDDYLLVPEQQNEYNEDY
With B2, the MAPPIT interaction score with CG5854 is -0.136 (inactive); with Zip88E it was 0.425 (inactive).

B3: grau (protein)
chain: MDICRLCLRGVSGAQMCLQIFDVDSGESKVAEVLRQHFWFEVLPNDEISKVICNVCWTQVSEFHQFYVSIQEAQVIYATTSKFKQDPEMVNTSWPEEVLMPADVLAVDNDVGAQINVNPLDELDLSQPMSPEDSKVGIKTERQSPDMELLFEDANNEQDEDYEDDEDDDTDDLIVTRSGRKRKRDVAKPAKTKRGTVSVGRKGKEKMVVKRGPPKRIFKMERLPPFCKEDEELIKRYIVMGCELCIFLAEDFDGIREHFKDKHPDERPYIKCCGRKLNKRCLIQEHARRHENPEYIKCKDCGKVFANSSVLRAHWLVHHVPDEECDFQCEDCGKRFSRRNLLELHKGSHVPVNERKFICPQCPKHNAFATEYHMQVHISMQHRKAANICHVCGKKIKDKAVFEKHVRLHFEESGPRIKCPRPDCESWLKDEDNLKQHLRRHNDEGKLFICSECGKSCKNSRALIGHKRYSHSNVIYTCEQCGKTFKKDISLKEHMAQHTGEPLYKCPFCPRTFNSNANMHSHKKKMHPVEWDIWRKTKTGSSQKVLPSAQVAQMFRDDADVAAIANDYSG
As to B3, the MAPPIT interaction score was 3.33 (inactive) in the assay with CG7137 (MAPPIT configuration: N-C) and 0.66 (inactive) with CG7137 (MAPPIT configuration: N-N).

B4: sala (protein)
chain: MKLLIALFALVTAVNAQNGFGQVGQGGYGGQGGFGGFGGIGGQAGFGGQIGFTGQGGVGGQVGIGQGGVHPGQGGFAGQGSPNQYQPGYGSPVGSGHFHGTNPVESGHFHENPHEYPEHHGDHHREHHEHHGHHEHHGHHRH
For the molecule B4, the MAPPIT interaction score with CG7044 was 0.14 (inactive); with aspr it was -0.194 (inactive).

B5: Sxl (protein)
chain: MYGNNNPGSNNNNGGYPPYGYNNKSSGGRGFGMSHSLPSGMSRYAFSPQDTEFSFPSSSSRRGYNDFPGCGGSGGNGGSANNLGGGNMCHLPPMASNNSLNNLCGLSLGSGGSDDLMNDPRASNTNLIVNYLPQDMTDRELYALFRAIGPINTCRIMRDYKTGYSFGYAFVDFTSEMDSQRAIKVLNGITVRNKRLKVSYARPGGESIKDTNLYVTNLPRTITDDQLDTIFGKYGSIVQKNILRDKLTGRPRGVAFVRYNKREEAQEAISALNNVIPEGGSQPLSVRLAEEHGKAKAAHFMSQMGVVPANVPPPPPQPPAHMAAAFNMMHRGRSIKSQQRFQNSHPYFDAKKFI
Consider B5, for which the MAPPIT interaction score was 0.192 (inactive) with CG6996; 1.44 (inactive) with Mcad; -0.289 (inactive) with Treh; 3.02 (inactive) in the assay with Unr (MAPPIT configuration: N-C); 2.17 (inactive) with Unr (MAPPIT configuration: N-N); -0.368 (inactive) with gcm. For the same molecule, the MAPPIT interaction score in the assay with noi was 4.3 (active); with prd it was -0.691 (inactive).

B6: Vha55 (protein)
chain: MNAQQAQREHVLAVSRDFISQPRLTYKTVSGVNGPLVILDEVKFPKFAEIVQLRLADGTVRSGQVLEVSGSKAVVQVFEGTSGIDAKNTLCEFTGDILRTPVSEDMLGRVFNGSGKPIDKGPPILAEDFLDIQGQPINPWSRIYPEEMIQTGISAIDVMNSIARGQKIPIFSAAGLPHNEIAAQICRQAGLVKLPGKSVLDDHTDNFAIVFAAMGVNMETARFFKQDFEENGSMENVCLFLNLANDPTIERIITPRLALTAAEFLAYQCEKHVLVILTDMSSYAEALREVSAAREEVPGRRGFPGYMYTDLATIYERAGRVEGRNGSITQIPILTMPNDDITHPIPDLTGYITEGQIYVDRQLHNRQIYPPVNVLPSLSRLMKSAIGEGMTRKDHSDVSNQLYACYAIGKDVQAMKAVVGEEALTPDDLLYLEFLTKFEKNFISQGNYENRTVFESLDIGWQLLRIFPKEMLKRIPASILAEFYPRDSRH
For the molecule B6, the MAPPIT interaction score with CG6712 was -0.225 (inactive).

B7: Sras (protein)
chain: MKNLSETEAEVTMQENVVHESLPQIPVATSVSCCFVLAVLYVGSLYIWSTKHNRDHPTTVKRRFASVSMVMLAAPFFVYFFSSPELLSRVPFPKLLGLRLEGLWQAVVIPYSLTVLLFLGPIFVNMQNESVRSYFDLDYWRGSFGSIIWVRNHVIAPLSEEFVFRACMMPLILQSFSPLVAVFITPLFFGVAHLHHIAERLSLGVELSTALLIGLFQFIYTTLFGFYSAFLFARTGHVMAPILVHAFCNHMGLPDLQDLWQQDLWRRVVAIILYLAGFVGWMFLVPLATDPSIYDNTLYWNA
With B7, the results for the MAPPIT interaction score with CG7407 and in the assay with Dpm3 were -0.229 (inactive) and 0.0475 (inactive), respectively.

B8: Inx7 (protein)
chain: MLNTFSSVRQYLKFDLTRVVIDNIVFKLHYRWTFVILLVATLLITSRQYIGEHIQCLSDGVVSPVINTFCFFTPTFTVVRDQNQTAYRPGSEPPGIGAFDPEKDTIKRHAYYQWVPFVLFFQALCFYIPHALWKSWEGGRIKALVFGLRMVGLTRYLKNDSLRIGKLNIPSMAEAEERVKDIRRTMIDRMRLNQSWGAHLVFAEVLNLINLLLQITWTNRFLGGQFLTLGPHALKNRWSDELSVLDLVFPKITKCKFHKFGDSGSIQMHDALCVMALNIMNEKIYIILWFWYAFLLIVTVLGLLWRILTLCFYRNVTFTRWSLYWAKPGQLDENELLAVIDKCNFSNWMFLFFLRSNLSEFLFKKVIYHLASEFPNPDHDNDVNAYREAPPTPAKNRYPELSGLDTIDSPLLHLRRNGSPSAGGAQGPSTSDMAKLPV
With B8, the MAPPIT interaction score with CG6933 is -0.387 (inactive).

B9: Cbp80 (protein)
chain: MSRRRAHDTEDEGYDHRRNKRRRVSENQEIEDRLESLILRVGERSTSSVESNLEGLVSVLEADLGTFRLKILRILSDCAVRMPEKCTVYTTLVGLLNAKNYKFGGEFVDHMVKTFKESLKMCRWDAARYSLRFLADLVNCHVISATSLLQLLDTMIDVSNEDTVPQVRRDWFVFAVLSTLPWVGRDLYEKKESALESLLLRIEVYLNKRSKKHHNALRVWSSDAPHPQEEYLDCLWAQIRKLRQDNWAEKHIPRPYLVFDSILCEALQHNLPTIVPPPHHDNFEYPMPWVVYRMFDYTDCPDGPNLPGAHSIERFLIEEHLHHIIETYHHERKDCAAQLLSFPYKHKIPLEYCIVEVVFAELFHMPTPRYLDICYGSILIELCKLQPATLPQVLAQATEILFMRIDSMNTSCFDRFVNWFSYHLSNFKFTWSWDEWDSCLLLDGEHPRPKFIQEVLQKCLRLSYHQRITEMMPTTYAKLIPLTPVPNYKYANEEAANLPGTTVAHQLVVAIRQKCTPEEVVNILKDIPNSGYSGEEMSDGSFNALKIDVFVQTLLNLGSKSFSHSFAAISKFHSVFRALAETEEAQICILHNIFELWSSHQQMMVVLIDKLLKLQIVDCSAVATWIFSKEMTGEFTKLYLWEILHLTIKKMNKHVIKLNTELSEAKEKLAKADSSSSDSEDDSSHKRKKPITHADKPSEEVVERMEEKLEAANVNQKRLFLIVFQRFIMILSEHLLRSDTDGRDPDTDWYRWTIGRLQQVFLMHHEQVQKYSSTLETLLFTSDLDTHILEVFQQFVALRA
For the molecule B9, the MAPPIT interaction score with CG6664 was -0.12 (inactive).

B10: frj (protein)
chain: MSIDDVIYVICLLGCIGAGSYVKKIADEGQRKLVSTGLGVLVVVIVSGLHSLHCFVSLALGTAAVLLVHPSKGHLVTFAVMFGYLVFFRIFDFYFGIPGHTNMIQMILTLKVSGIAFEKTAAWKRLQAHDEQKKNDQRDVHQESPIEITDYDVELQSLSAAEILHYSFNYIGVLTGPYYRYRTYRDYFEMPFKTYAPTVEATLEKLKYAVFYCALYLATNYMWPLDYALSDEFFNDRSFVYRLLYVWPTFFTFRARIYTGLTLSECVCTMAGFGAYPDESDPNNGEGPRKRYQHLKRDADKHTYNFTTIVNTRVLEVERCWTFREGMKHWNVCVQYWLAVNVYKLFPSKKYRTGATLLCSAYWHGFRPGHYFCIMGAPFYVSLEDMWDKLVRKSATGTSRRVIDVIFWIFKWFAFSYLGEAFLLSSFGNIWRFYSSVYHIGYISWAAMTALGFYLTSQRKAAERRKKRAAEKAAGGDGIAAAIEKEKAQ
Turning to B10, the MAPPIT interaction score in the assay with CG6933 was 0.0283 (inactive).

B11: Fer1HCH (protein)
chain: MVKLIASLLLLAVVAQAYGDFKCSLAVPEITKDWVDMKDACIKGMRNQIQEEINASYQYLAMGAYFSRDTVNRPGFAEHFFKAAKEEREHGSKLVEYLSMRGQLTEGVSDLINVPTVAKQEWTDGAAALSDALDLEIKVTKSIRKLIQTCENKPYNHYHLVDYLTGVYLEEQLHGQRELAGKLTTLKKMMDTNGELGEFLFDKTL
With B11, the MAPPIT interaction score with CG6683 was -0.52 (inactive); in the assay with CG8654, 0.0556 (inactive); with vih, -0.155 (inactive).

B12: mRpL39 (protein)
chain: MSAATKLHKTSWCALRQLQQYRTKANFSGSSASLAKRNDLFNQEQRRQRDAVGRIDKIEVRYLGLPEDVTLVMNGNISTPFNCAQHLSEGHCKRSALALIDGSVPWDMHRPLQESCTLQLLNFHVSEPHVVNKAFWRTCSFMLGAALNRAFKPEANLQLHSFPGPNIKSGSFVHDIVLQTQNWEPGKEEMRALSAEMVKLAAQDLRIERLDVQQDLAQEMFKDSKYKSEQLPSISQQTNGRVTLYRLGDHIDISRGPMVASTSFLGKCVISAAHKVAEEGPSGAFYRIQGVALPSGFQLNHVAFGVLEERSKKPSPARLPNEPFEEQQQLQLS
In the case of B12, the MAPPIT interaction score with CG5883 is -0.604 (inactive).

The values are drawn from the supplement of paper PMC10105736.
